# From PubChem
# AT treatment = potential ataxia-telangiectasia treatment | F2112 A-T fibroblasts, KAP-1 phosphorylation AlphaLISA; neocarzinostatin DNA damage 30 min before lysis | hit rate 0.19% among 320,000 | Potency, µM (doses to about 57.5 µM), inactives show at the top dose activation, most hits filed as activators; further: potency means the concentration at half of the fitted maximal effect; % of control where 0% means no effect; nearly all actives have a fitted effect of over 45% in size
#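 hTERT-immortalized A-T patient fibroblasts (F2112), 500 cells/well in OPTI-MEM, 1% FBS, got compounds for 60 min, then NCS for 30 min at 37C. Lysates were then assayed for phospho-KAP-1 by AlphaLISA (anti-pKAP1 donor, anti-KAP1 acceptor beads), 6 hr at 25C.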
# hERG WT inh = KCNH2 (human, wildtype) channel inhibition. Q12809. U2OS, BacMam KCNH2, thallium flux FluxOr; hits give low values. activity change, % at 1.84 µM. hit rate 0.37% among 340,000. AID 720551;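 active means maximum activity change below -70%; inconclusive means maximum activity change between -70% and -50%; inactive means maximum activity change above -50%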; further: on the % scale 0 is the no-effect control and ±100 the full control effect
# Target sequence (Q12809 whole entry, looked up): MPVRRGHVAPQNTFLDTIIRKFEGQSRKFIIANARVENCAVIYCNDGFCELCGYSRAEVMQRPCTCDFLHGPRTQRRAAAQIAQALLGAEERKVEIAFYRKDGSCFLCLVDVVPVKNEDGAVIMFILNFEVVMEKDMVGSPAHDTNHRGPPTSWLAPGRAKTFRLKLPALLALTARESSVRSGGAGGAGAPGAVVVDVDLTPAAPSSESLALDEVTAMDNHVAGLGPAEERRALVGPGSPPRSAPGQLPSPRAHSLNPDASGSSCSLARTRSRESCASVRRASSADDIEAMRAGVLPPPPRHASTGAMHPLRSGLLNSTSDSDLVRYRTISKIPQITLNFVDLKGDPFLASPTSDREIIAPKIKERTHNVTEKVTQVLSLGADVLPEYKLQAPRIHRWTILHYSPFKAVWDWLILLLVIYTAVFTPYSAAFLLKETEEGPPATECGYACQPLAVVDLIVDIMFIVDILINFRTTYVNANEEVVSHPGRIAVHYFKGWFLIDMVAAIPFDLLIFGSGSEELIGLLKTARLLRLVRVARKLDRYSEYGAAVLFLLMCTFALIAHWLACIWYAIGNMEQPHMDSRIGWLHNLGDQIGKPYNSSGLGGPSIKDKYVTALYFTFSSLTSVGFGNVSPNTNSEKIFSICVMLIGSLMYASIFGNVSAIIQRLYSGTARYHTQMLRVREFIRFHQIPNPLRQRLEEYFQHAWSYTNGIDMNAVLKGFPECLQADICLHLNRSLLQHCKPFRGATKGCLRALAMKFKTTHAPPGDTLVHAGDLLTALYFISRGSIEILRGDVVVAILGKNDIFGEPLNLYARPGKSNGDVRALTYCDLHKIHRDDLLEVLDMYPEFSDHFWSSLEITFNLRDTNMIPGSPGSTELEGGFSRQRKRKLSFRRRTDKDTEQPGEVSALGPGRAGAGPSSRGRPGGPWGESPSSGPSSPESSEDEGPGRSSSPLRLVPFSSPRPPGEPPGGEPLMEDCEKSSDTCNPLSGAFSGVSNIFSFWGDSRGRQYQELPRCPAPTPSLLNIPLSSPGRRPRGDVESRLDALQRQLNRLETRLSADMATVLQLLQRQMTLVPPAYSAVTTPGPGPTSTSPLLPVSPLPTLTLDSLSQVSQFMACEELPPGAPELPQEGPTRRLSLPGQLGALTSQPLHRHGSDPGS
#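 U2OS cells were transduced with wild-type KCNH2 virus (2.03 x 10^8 / mL) for 4 h at room temperature, then cultured overnight at 37 C. Thallium flux was read with FluxOr dye. Rate constants were normalized to DMSO controls.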
# 12-LOX inh = inhibitors of human 12S-lipoxygenase ALOX12 | P18054 | purified 12hLO, xylenol orange hydroperoxide absorbance | Potency, µM (doses to about 108 µM), for the others: at the top dose activity change, negative = inhibition, usual class: inhibitors | hit rate 1.1% among 580,000 | AID 1671190; further: potency means the concentration at half of the fitted maximal effect; on the % scale 0 is the no-effect control and ±100 the full control effect
#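 Hydroperoxide product was detected by ferrous iron/xylenol orange as the 573 to 405 nm absorbance ratio. Arachidonic acid at 40 uM (final) was turned over for 30 min at room temperature by 150 nM human 12hLO, pH 7.0 Hepes buffer, after 15 min compound preincubation.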
# KCNH2 3.1 inh = blocks the human KCNH2 3.1 channel isoform; U2OS KCNH2 3.1, thallium flux FluxOr; hits give low values; activity change, % (tested at about 1.8 µM); hit rate 0.95% among 340,000;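 active means maximum activity change below -70%; inconclusive means maximum activity change from -70% to -50%; inactive means maximum activity change above -50%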;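 further: thallium influx rate constant from kinetic fluorescence after stimulation buffer; on the % scale 0 is the no-effect control and ±100 the full control effect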
#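 Virally transduced U2OS (3.1 isoform, 4 h infection in dark at RT) → overnight 37 C → FluxOr + Red40 in HBSS/HEPES, 45 min → stimulation buffer, 2 min kinetic read → rate constant vs DMSO controls.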
# Starred values were filed as active, the others as inactive; ? = inconclusive; · = no result given; ! = a repeat was not active; [ ] = dose if it differs, or a comment. Rows were chosen to be rich in hits. Some 1.8% of all compounds tested hit in one or more screens of this group. Unless noted, the call rests on the fitted dose curve; in most records, active means well fitted curve in the direction sought with a large enough effect; inconclusive means small, poorly fitted or top-dose-only effect, or another doubt; inactive means no such curve, though single readings can be large; an effect the other way counts as inactive or inconclusive.
SMILES,AT treatment,hERG WT inh,12-LOX inh,KCNH2 3.1 inh
CC[C@H]1CN2CC[C@H]1C[C@@H]2CNCc1ccc(C(F)(F)F)cc1,·,·,37%[176 µM],·
CC[C@H]1CN2CC[C@H]1C[C@@H]2CNC(=O)NC(C)C,·,·,20%[176 µM],·
CCOc1cc2c(cc1OCC)-n1cccc1C(c1ccc(OC)cc1)NC2 (stereo not given),-10%,1,?,-13
Fc1ccc(Cn2nnnc2CN2CCC(n3nnc4cc(C(F)(F)F)ccc43)CC2)cc1,1%,-22,-8%,-98*
COc1ccc(OC)c(N2C(=O)NC(=O)/C(=C/c3ccc([N+](=O)[O-])s3)C2=O)c1,1%,0,40µM*,-6
CC[N+]12CCC(CC1)C(=C(c1ccccc1)c1ccccc1)C2,9%,-3,-17%,-10
c1ccc(Nc2ccc(Nc3ccccc3)cc2)cc1,0%,-2,14µM*,-3
Cc1ccc(C(=O)N[C@@H](C)CN2C3=NC[C@H](Cc4ccccc4)N3C[C@H]2Cc2ccc(O)cc2)cc1Br,-22%,-85*,·,-12
Cc1cccc(NC(=O)N2[C@H]3CC[C@@H]2c2cnc(-c4ccccc4)nc2C3)c1,·,·,15%,·
COc1ccc(OC)c(N2C(=O)/C(=C/c3ccco3)C(=O)NC2=S)c1,-23%,-26,·,-5
COc1cc2c(cc1OCc1ccccc1)N(C(=O)c1cc3ccccc3n1C)CC21CCN(C)CC1,·,·,32µM*,·
CCn1nccc1C(=O)N1[C@H]2CC[C@@H]1c1cnc(-c3ccc(F)cc3)nc1C2,·,·,0%,·
CCOC(=O)[C@]12Cc3c(cc(OC)c(OC)c3OC)[C@H]1N(C1CCCCC1)C(=O)c1ccccc12,·,·,-71%,·
CC(Nc1ccc([N+](=O)[O-])c2nonc12)c1ccccc1Cl (stereo not given),·,·,31%,·
COc1cc2c(cc1OCc1ccccc1)N([S+](=O)([O-])c1ccccc1C(F)(F)F)CC21CCN(C)CC1,·,·,-28%,·
OC(c1cccc(Cl)c1)(c1cccc(Cl)c1)C1CN2CCC1CC2 (stereo not given),1%[11.5 µM],?,-12%,-86*
Clc1ccc2c(c1)C(c1ccccc1Cl)=NCc1nnc(Br)n1-2,·,-5,23%,-3
CC(C)NC(=O)OC[C@H]1C[C@@H]2CCN1C[C@@H]2c1cc(C2CCCC2)nc(-c2ccncc2)n1,·,·,28µM*,·
CCN(CC)c1ccc(CN2CC=C(c3ccc(F)cc3)CC2)cc1,·,29,?,-24
COc1ccc(N2C(=O)/C(=C/c3cc(C)n(-c4ccc(C)cn4)c3C)C(=O)NC2=S)c(OC)c1,0%,·,35µM*,7
CCC(=Nc1ccc2c(c1)CCC2)c1c(O)n(-c2ccc(OC)cc2)c(=O)[nH]c1=O,-11%,-104*,?,4
CCCCc1cn(C[C@H]2C[C@@H]3CCN2C[C@@H]3C(=O)Nc2nccs2)nn1,·,·,4%[176 µM],·
CCCC(C)C(=O)NC1CCSC1=O (stereo not given),4%,-3,-2%,-83*
O=C(CCN1CC=C(c2ccccc2)CC1)NCc1ccccc1,·,1,?,-7
CCCCCCCCn1sccc1=O,2%,7,45µM*,3
SMILES,AT treatment,hERG WT inh,12-LOX inh,KCNH2 3.1 inh
O=C(C1CCCCC1)N1C[C@@H]2C[C@H](C1)c1c(/C=C/c3ccc(Cl)cc3)ccc(=O)n1C2,·,·,-46%,·
O=c1c2ccccc2nc(/C=C/c2ccccc2F)n1-c1ccccc1O,-9%,-10,11µM*,-15
O=[N+]([O-])c1ccc(Nc2ccccc2)cc1,-1%,1,-26%,1
Cc1nc2ccccc2n1C1CCN(Cc2nnnn2CCc2ccccc2)CC1,8%,-23,?,-82*
O=C(COc1ccc(Br)cc1)N1CCN(Cc2c[nH]c3ccccc23)CC1,1%,-80*,?,-72*
C=C[C@H]1CN2CC[C@H]1C[C@@H]2CNS(=O)(=O)c1cccc(C#N)c1,·,·,1%[176 µM],·
Clc1ccc(C(c2ccc(Cl)cc2)n2cc[n+](CC(OCc3ccc(Cl)cc3Cl)c3ccc(Cl)cc3Cl)c2)cc1 (stereo not given),-14%,-2,39µM*!,0
CN(C)c1ccc2c(c1)N=C(c1ccco1)OP2(=S)N1CCOCC1 (stereo not given),-2%,3,20µM*,1
Cc1ccc(/C=C2/C(=O)NC(=O)N(Cc3ccc(F)cc3)C2=O)o1,-2%,·,9%,·
Cc1ccc(S(=O)(=O)c2nc(-c3ccccc3Cl)oc2N(C)C2CCN(C)CC2)cc1,-5%,?,343%,-80*
CC(C)c1ccc(N2C(=O)NC(=O)/C(=C/c3cnc(-c4ccccc4)nc3)C2=O)cc1,-2%,-7,16µM*,6
Cc1ccnc(NS(=O)(=O)c2ccc(N=Cc3c(O)n(C)c(=O)n(C)c3=O)cc2)n1,-1%,1,5µM*,1
Cc1ccccc1CN1CCNCC1,4%,3,?,1
Cc1ccc(S(=O)(=O)NC[C@H]2C[C@@H]3CCN2C[C@@H]3CN2CCc3ccccc32)cc1,·,·,-11%[176 µM],·
Cc1ccc(S(=O)(=O)Oc2ccccc2C=C2C(=O)N(C)C(=O)N(C)C2=O)cc1,8%,-6,45µM*,-5
CCOC(=O)C1(c2ccccc2)CCN(CCC(C#N)(c2ccccc2)c2ccccc2)CC1,·,-45,-20%,-88*
COc1ccc(N2C(=O)NC(=O)/C(=C/c3cccc(OC(=O)c4cccs4)c3)C2=O)cc1Cl,7%,1,35µM*,26
CN1CC=C(/C=C/c2ccc(-c3ccccc3)cc2)CC1,11%,8,·,-90*
CCOC(=O)C1(CCOc2ccccc2)CCN(C(C)CSC)CC1 (stereo not given),5%,17,222%,-10
COc1cccc([C@H]2CN(C(=O)OCC(C)C)[C@@H]3C4CCN(CC4)[C@H]23)c1,·,·,24%,·
O=C(CCc1nc2ccccc2s1)N1[C@H]2CC[C@@H]1c1cnc(-c3ccccc3)nc1C2,·,·,3%,·
FC(F)(F)c1ccc2c(c1)ncn2C1CCN(Cc2nnnn2C2CCCCC2)CC1,8%,7,-9%,?
ClC1=C(Cl)[C@]2(Cl)[C@@H]3[C@@H](Cl)[C@H]4O[C@H]4[C@@H]3C1(Cl)C2(Cl)Cl,·,·,1%,·
C[N+]12CCC(CC1)C(C(O)(c1ccccc1)c1cccs1)C2 (stereo not given),-2%,3,45µM*,16
O=[S+]1([O-])NC2(CCN(Cc3cccs3)C2)COc2ccncc21 (stereo not given),·,·,4%[6.33 µM],·
SMILES,AT treatment,hERG WT inh,12-LOX inh,KCNH2 3.1 inh
C/C(=C\c1ccc2c(c1)OCO2)[N+](=O)[O-],·,·,14µM*,·
CCOC(=O)C1(CCOc2ccccc2)CCN(C2Cc3ccccc3C2)CC1,2%,-11,-4%,-121*
Clc1ccc(N2CCN(CC3[C@H]4CNC[C@@H]34)CC2)nc1 (stereo not given in full),·,·,32µM*,·
Oc1ccc2c3c1O[C@H]1c4[nH]c5ccccc5c4C[C@]4(O)[C@H](C2)N(CC2CC2)CC[C@@]314,·,·,21%,·
Cc1cc(C)nc(NS(=O)(=O)c2ccc(N=Cc3c(O)n(C)c(=O)n(C)c3=O)cc2)n1,0%,2,-2%,1
CCNC(=O)NC[C@H]1C[C@@H]2CCN1C[C@@H]2c1cc(-c2ccc3ccccc3c2)nn1C,·,·,12%[176 µM],·
